# Source: PubChem BioAssay AID1030 (National Center for Advancing Translational Sciences (NCATS), 2008)
# The campaign covered roughly 220,000 compounds. About 16,000 (7.3%) were called active. Not shown: some 25% with an inconclusive outcome. The list comes from a sample in which actives are over-represented; it also holds similar structures and randomly drawn compounds. A number with no mark means an inactive call. Calls follow the shape of the dose curve; as a rule, active = well fitted inhibition curve with a large enough effect (not every such curve was filed as active); inconclusive = small, poorly fitted or top-dose-only effect, or another doubt; inactive = no such curve, though single readings can be large or run the other way.
# Biological target: Aldehyde dehydrogenase 1A1 (Homo sapiens) (UniProt P00352)
# Assay: qHTS Assay for Inhibitors of Aldehyde Dehydrogenase 1 (ALDH1A1);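 as to activity, negative = inhibition: plate controls were no enzyme wells and a reference inhibitor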
# Details: Purified ALDH1A1, NADH fluorescence, propionaldehyde substrate; series mostly up to 75.3 µM; activity, negative = inhibition: at the top concentration
# Potency is read from the fitted curve at half-maximal effect.
# Sequence of Aldehyde dehydrogenase 1A1 (Homo sapiens) (P00352 whole entry, looked up): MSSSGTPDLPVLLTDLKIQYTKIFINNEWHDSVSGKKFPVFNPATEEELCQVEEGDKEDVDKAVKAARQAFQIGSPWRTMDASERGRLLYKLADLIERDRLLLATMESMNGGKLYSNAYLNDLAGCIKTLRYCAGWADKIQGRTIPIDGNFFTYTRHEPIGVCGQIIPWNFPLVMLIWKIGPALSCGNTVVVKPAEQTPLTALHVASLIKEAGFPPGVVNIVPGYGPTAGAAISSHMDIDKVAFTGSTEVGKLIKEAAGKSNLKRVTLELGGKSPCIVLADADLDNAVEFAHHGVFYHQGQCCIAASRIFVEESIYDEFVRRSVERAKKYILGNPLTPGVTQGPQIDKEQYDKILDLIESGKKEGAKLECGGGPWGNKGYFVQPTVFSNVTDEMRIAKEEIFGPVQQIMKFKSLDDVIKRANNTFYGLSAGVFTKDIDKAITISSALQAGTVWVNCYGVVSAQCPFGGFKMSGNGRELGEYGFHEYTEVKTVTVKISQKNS
SMILES,"activity, negative = inhibition",Potency
CC(=O)Nc1ccc(OCC(=O)NCc2ccc(C)cc2)cc1,-1.99%,
CN(C)/C=C1/C(=O)Nc2ccccc21,-4.37%,
CCCc1cc(-c2n[nH]c(=S)n2Cc2ccccc2)cs1,,7.94 µM (active)
CCOc1ccc(C(=O)NC2CCN(CC(=O)NCc3cccs3)CC2)cc1,-4.03%,
CCN(CC)S(=O)(=O)c1ccc(C)c(NC(=O)COc2ccc(Br)cc2Cl)c1,0.658%,
CCCCCc1ccc(-c2ccc(OCC)cc2)nc1,3.76%,
CCOC(=O)CNC(=O)c1nn(-c2cccc(OC)c2)c(=O)c2ccccc12,-2.61%,
O=C(NNC(=O)c1cnccc1C(F)(F)F)c1ccc(Cl)cc1,10.2%,
CN1CCN(CC#CCC2(O)c3ccccc3-c3ccccc32)CC1,-5.97%,
CCc1c(C)sc(NC(=O)OC)c1C(=O)N1CCOCC1,0.994%,
O=C(Nc1cccc([N+](=O)[O-])c1)Nc1ccc(Cl)cn1,11.7%,
Cc1ccc(C(=O)Cc2nnc(C)s2)cc1,5.21%,
NNC(=O)C1CC(O)CN1S(=O)(=O)c1ccc(Cl)cc1 (stereo unspecified),4.39%,
O=C1CC(c2ccccc2)C(=O)N1c1cccc(O)c1 (stereo unspecified),4.81%,
Cc1cccc(C)c1NC(=O)C1(C)c2cccc[n+]2CC(=O)N1Cc1cccs1 (stereo unspecified),15.2%,
COC(=O)/C=C\C(=O)Nc1cccc([N+](=O)[O-])c1,,0.178 µM (active)
Fc1ccccc1N=C1Nc2cccc3cccc1c23,2%,
CCOc1ccc(NC(=O)c2cc(C)nc3ccccc23)cc1,0.296%,
Cn1cc(/C=C/C(=O)N2CCCC(C(=O)c3ccc(C(F)(F)F)cc3)C2)cn1 (stereo unspecified),9.43%,
Cc1sc2nc(CC(N)=O)[nH]c(=O)c2c1-c1ccccc1,,7.08 µM (active)
CC(C)(C)CN1CCNC(=O)C1CC(=O)NC1Cc2ccccc2C1 (stereo unspecified),-0.0338%,
Cc1ccc(C(=O)c2c(NC(=O)c3ccccc3)sc(C)c2C)cc1,,25.1 µM (active)
O=C1CSC(c2cccc(F)c2)N1c1ccc(O)cc1 (stereo unspecified),-0.489%,

SMILES,"activity, negative = inhibition",Potency
CN(C)c1nccc(NCc2ccccc2)c1C#N,-5.36%,
CCN(CC)C(=O)CN(c1cccc([N+](=O)[O-])c1)S(=O)(=O)c1ccccc1,6.73%,
CC(=O)Nc1ccc(C(=O)/C=C/c2ccc[nH]2)cc1,-1.58%,
CC[C@H](C)[C@@H](NC(=O)O[C@@H]1C(=O)c2cc(OC)ccc2O[C@H]1c1cccc(OC)c1)C(=O)OC,0.104%,
O=C(/C=C/c1ccccc1)c1ccoc1,2.74%,
CN(C)c1ccc(C(=S)N2CCN(C(=S)Nc3ccc(Cl)cc3)CC2)cc1,5.85%,
COCCn1nnnc1C(c1cc2ccc(OC)cc2[nH]c1=O)N1CCc2ccccc2C1 (stereo unspecified),,25.1 µM (active)
CC1=CC(C)(C)NC(=S)N1c1ccccc1,4%,
S=C(NCc1cccnc1)Nc1ccc(Cl)cc1Cl,-4.79%,
COc1ccc(OCC(=O)Nc2nnc(-c3ccco3)s2)cc1,,22.4 µM (active)
O=C1CSC(c2ccccc2)N1c1nc(-c2ccc(Cl)cc2Cl)cs1 (stereo unspecified),5.19%,
C/C(CC(=O)Nc1ccc(C)cc1C)=N\NC(=O)C(C)C,5.05%,
CC(CCO)Nc1nc2c([nH]1)c(=O)n(C)c(=O)n2C (stereo unspecified),8.27%,
O=C(O)C(c1ccccc1)C1(O)CCCCC1 (stereo unspecified),9.96%,
NC(=O)C1CCN(Cc2nc3c(Br)cc(Br)cc3c(=O)[nH]2)CC1,4.31%,
CCCCNC(=O)CSc1nc2n[nH]c(C)c2c(=N)n1-c1cccc(Cl)c1C,-1.49%,
O=C(O)c1ccccc1-c1ccccc1C(=O)NCc1cccnc1,-2.71%,
CCOC(=O)C1=C(C)Nc2nc3ccccc3n2C1c1cccs1 (stereo unspecified),2.54%,
CCCn1nnc2sc3c(c2c1=O)CCC(C)C3 (stereo unspecified),,6.31 µM (active)
Cc1cc(C(=O)COC(=O)C2CC2)c(C)n1-c1ccc(F)cc1,-3.14%,
CCN(CC)c1ccc(/C=N/Nc2nc(C)cc(C)n2)c(O)c1,2.46%,
CCCc1cc(-c2n[nH]c(=S)n2CC)c2ccccc2n1,-0.903%,
O=C(CC1NCCc2ccccc21)Nc1cccc(Cl)c1 (stereo unspecified),1.34%,

SMILES,"activity, negative = inhibition",Potency
CN(C(=O)CSc1nnc(Nc2ccccc2)s1)C1CCS(=O)(=O)C1 (stereo unspecified),-0.527%,
c1nnc2c3c4c(sc3ncn12)CCC4,-5.29%,
CC(C)(C)C(=O)NCCCNc1ccc([N+](=O)[O-])cc1,-7.51%,
COc1ccc(NS(=O)(=O)c2cc(NC(=O)C3CCCCC3)ccc2N2CCOCC2)cc1,,2.51 µM (active)
COc1ccc(/C=N/NC(=O)c2ccncc2)cc1CN1CCCc2ccccc21,-1.8%,
Cn1c(=O)n(CCc2ccccc2)c(=O)c2c1nc1n2CCCN1c1ccccc1,,8.91 µM (active)
COCC(=O)Nc1nnc(COc2ccccc2)s1,8.96%,
Cc1nnc(SCC(=O)N2c3ccccc3C(C)(c3ccc(Cl)cc3)CC2(C)C)s1 (stereo unspecified),3.67%,
Cc1ccc(S(=O)(=O)N(C)CC(=O)NC2CCCC2)cc1,-2.42%,
COc1ccc(/C=N/NC(=O)c2ccc(Cl)cc2)cc1COC(C)=O,7.34%,
O=C(CCNC(=O)c1ccc([N+](=O)[O-])cc1)Nc1ccccc1N1CCOCC1,0.402%,
Cc1c(C(=O)CN2CCOCC2)[nH]c2ccccc12,,15 µM (active)
CCOC(=O)c1ccc(NC(=O)c2cc(=O)[nH]c3ccccc23)cc1,-6.06%,
O=C(CN(C(=O)c1csnn1)c1cccc(F)c1)NCc1ccc(F)cc1,5.3%,
Cc1ccc(Cl)cc1NC(=O)COC(=O)CC(C)(C)C,,8.91 µM (active)
Fc1ccc(CNCc2ccc(Br)cc2)cc1,5.3%,
c1ccc(COc2ccccc2CNCc2cccnc2)cc1,,17.8 µM (active)
Cc1ccc(/C=N/NC(=O)Cn2nc(C)c(Br)c2C)o1,1.11%,
Cc1c(Cl)c([N+](=O)[O-])nn1CCCC(=O)NC(C)c1ccccc1 (stereo unspecified),-5.68%,
O=c1c(O)c(Br)ccc2c(Br)c(O)c(O)c(O)c12,,8.91 µM (active)
COc1cc(/C=N/O)cc(Br)c1OCc1cccc(Cl)c1,-0.0601%,
Cc1ccc(S(=O)(=O)NCC(C)NS(C)(=O)=O)cc1 (stereo unspecified),,14.1 µM (active)
Cc1ccnc(NS(=O)(=O)c2ccc(NC(=O)c3ccc(S(=O)(=O)N(C)C)cc3)cc2)n1,-8.71%,

SMILES,"activity, negative = inhibition",Potency
CC(C)CNC(=O)/C=C/C(=O)O,0.351%,
COC(=O)CN(C(=S)Nc1ccc(Cl)cc1)C1CC(=O)N(c2ccc(OC)cc2)C1=O (stereo unspecified),14.5%,
O=C(Cn1cnc([N+](=O)[O-])n1)NCCc1ccccc1,-2.11%,
O=C1CCCC2=C1C(c1cccs1)CC(=O)N2c1ccc(F)cc1 (stereo unspecified),2.98%,
c1ccc2c(C[n+]3csc4ccccc43)cccc2c1,,10 µM (active)
Cc1ccc(C(=O)CSc2nc3ccccc3c(=O)n2N)o1,,28.2 µM (active)
O=C(N/N=C/c1ccc(Cl)cc1)c1nc2ccc([N+](=O)[O-])cc2c(=O)[nH]1,-8.44%,
O=C(NNC(=S)NCCCN1CCOCC1)c1ccncc1,-4.66%,
O=C(C1CCCN1S(=O)(=O)c1ccc(Br)cc1)N1CCOCC1 (stereo unspecified),1.94%,
COc1ccc(OCCCn2cccc2/C=C2/C(=N)N3OC(C)=CC3=NC2=O)cc1,-8.86%,
Cc1ccc(NC(=O)N2CCC(c3nc4c(nnn4Cc4c(F)cccc4Cl)c(=O)[nH]3)CC2)cc1,,15.8 µM (active)
COC(=O)CCCC1=CC2=CC(=O)C(C)(OC(=O)c3cccs3)C(=O)C2=CN1CC(C)C (stereo unspecified),-2.57% [at 13.5 µM],
CCc1nnc(NS(=O)(=O)c2ccc(NS(=O)(=O)c3ccccc3)cc2)s1,15.8%,
O=C(CN1C(=O)CC(c2ccccc2)S(=O)(=O)c2ccccc21)NC1CCCC1 (stereo unspecified),-7.83%,
COc1ccccc1C(=O)NN1C(=O)C2C3C=CC(O3)C2C1=O (stereo unspecified),,20 µM (active)
CN(CCc1cn[nH]c1)C(=O)CC1C(=O)NCCN1Cc1cccc(Oc2ccccc2)c1 (stereo unspecified),-9.91%,
CC(=O)c1ccc(NC(=O)C(C)NCc2ccc(Cl)cc2)cc1 (stereo unspecified),1.47%,
Cc1ccc(CCCOC(=O)C[N+]2(C)CCCCC2)cc1,5.06%,
COc1cccc(OC)c1C(=O)Nc1ccc(Cc2ccncc2)cc1,11.3%,
CC(OC(=O)c1ccccc1OCc1ccc(Cl)cc1)C(N)=O (stereo unspecified),2.06%,
COc1cc(/C=N/Nc2ccc(C)cc2)cc(Br)c1O,,25.1 µM (active)
CCc1[nH]nc(C(=O)N2CCCC(CNS(=O)(=O)c3cccs3)C2)c1C (stereo unspecified),3.5%,
C=CC1=C2C=C(C3CC3)N(C(CO)CO)C=C2C(=O)C(C)(OC(=O)c2ccco2)C1=O (stereo unspecified),-4.41% [at 13.5 µM],

SMILES,"activity, negative = inhibition",Potency
Cc1ccc(C(=O)N/C(=C/c2cccs2)C(=O)NCC2CCCO2)cc1 (stereo unspecified),-7.6%,
CCOC(=O)CSc1nnc(-c2ccc([N+](=O)[O-])cc2)o1,-13.6%,
Cc1cccc2cc(CN(Cc3ccc4c(c3)OCO4)Cc3nnnn3C3CCCC3)c(=O)[nH]c12,,11.2 µM (active)
CC(C)(C)c1ccc(/C=C2\SC(=O)N=C2N)cc1,8.52%,
COc1ccc2cc(-c3[nH]ncc3CNCCn3nc(C)cc3C)ccc2c1,13.3%,
O=S(=O)(Nc1ncccn1)c1ccc(NS(=O)(=O)c2cccc(Cl)c2Cl)cc1,-1.37%,
CCOC(=O)C1C/C(=C\C(C)=O)c2cccc(C(F)(F)F)c2O1 (stereo unspecified),-5.96%,
CN(C)c1nc(N)nc(Cn2nnc(-c3ccc(C(F)(F)F)cc3)n2)n1,6.45%,
C/C(=N\OCC(=O)Nc1ccc(Br)cc1)c1cccs1,3%,
COc1cc(CN(C)Cc2nc3cc(C(F)(F)F)ccc3c(=O)[nH]2)ccc1OC(F)F,6.49%,
CC(C)c1nccn1S(=O)(=O)c1cc([N+](=O)[O-])ccc1Cl,2.6%,
CC1CCCN(CC(O)COc2ccc3c(c2)OCO3)C1 (stereo unspecified),-0.13%,
CN(C)c1nnnn1-c1ccc(Cl)cc1,8.16%,
Cc1ccc(S(=O)(=O)N(C)CC(=O)N2CCc3ccccc32)cc1,-14.1%,
Cc1ccc(CN2CCN(Cc3cccc(C)n3)CC2CCO)cc1 (stereo unspecified),-7.49%,
O=c1[nH]c(CN2CCOCC2)nc2cc(Cl)ccc12,5.97%,
N#CCCN1CCN(S(=O)(=O)c2ccc(S(=O)(=O)N3CCCC3)cc2)CC1,-6.46%,
C=CCO/N=C/C1=C(O)C(C(=O)OC)C(C)(C)CC1=O (stereo unspecified),1.49%,
O=[N+]([O-])c1cc(Br)c(O)c(/C=N/Nc2nc3ccccc3s2)c1,1.2%,
